# Reference: PubChem BioAssay AID1347056 (Sanford-Burnham Center for Chemical Genomics, 2019)
# In all, about 360,000 compounds went through this assay and about 3,600 (1%) were called active.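 Rule for the calls: active = compounds whose plate-normalised and pattern-corrected inhibition of the luciferase reporter signal at the single screening dose is 50% or more; inactive = the rest.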 The entries come from a sample that favours actives as a whole.
# Test: TROY pathway blockers in reporter cells – Q293 LMP1-TROYcd cells, NF-kB luciferase, uHTS, primary screen (AID 1347056)
# Conditions: 4 h, at 10 µM, stronger effect = higher value
row,SMILES,inhibition
1,Cc1cccc(NC(=O)Cn2cc(C(=O)c3ccco3)c3ccccc32)c1,8.41% (inactive)
2,O=[N+]([O-])c1ccc(N2CCN(S(=O)(=O)c3ccccc3)CC2)cc1N1CCc2ccccc2C1,-19.3% (inactive)
3,COc1cccc(/C=C/c2ccc3ccccc3n2)c1OC(C)=O,54.2% (active)
4,Cc1cccc(N2CCN(S(=O)(=O)c3ccc(-c4cc(C)no4)s3)CC2C)c1 (stereo not given),-15% (inactive)
5,O=C(CN(c1cc(C(F)(F)F)ccc1Cl)S(=O)(=O)c1ccccc1)NCc1cccnc1,0.66% (inactive)
6,CCn1c(/C=C/c2ccc([N+](=O)[O-])o2)nc2ccccc2c1=O,1.09% (inactive)
7,COC(=O)c1ccc(C)c(NC(=O)C2CC(=O)N(C3CCCC(C)C3C)C2)c1 (stereo not given),-0.78% (inactive)
8,Nc1ccc(-n2nncc2-c2ccco2)cc1,-12.6% (inactive)
9,O=C(Nc1cccnc1)c1ccc(Cl)cc1[N+](=O)[O-],-20.1% (inactive)
10,Cc1cccc(-n2c(=O)c3c(C)c(C)sc3n(CC(N)=O)c2=O)c1,2.94% (inactive)
11,O=C(NCCN1CCOCC1)/C(=C/c1ccc(F)cc1)NC(=O)c1ccccc1,-11.7% (inactive)
12,COc1ccc(-c2noc(CNC(=O)C(C)Oc3ccccc3)n2)cc1 (stereo not given),-22.8% (inactive)
13,CC(=O)N1CCN(c2ccccc2NC(=S)NC(=O)c2cc3ccccc3o2)CC1,5.79% (inactive)
14,COc1ccc2c(c1)C=CC1(O2)N(CCO)c2ccccc2C1(C)C (stereo not given),74.4% (active)
15,CCCNC(=O)C(=O)Nc1cc2c3c(c1)CCC(=O)N3CCC2,-5.66% (inactive)
16,Cc1c(C)n(Cc2ccc(Cl)cc2)c2ccc(C(=O)NCCCN3CCOCC3)cc12,-9.92% (inactive)
17,CCCCC(NS(=O)(=O)c1ccc(C)cc1)C(=O)Oc1ccc2c3c(c(=O)oc2c1)CCC3 (stereo not given),69.9% (active)
18,C/C(=C\c1ccccc1)C1NC(=O)c2c(sc3c2CCCC3)N1 (stereo not given),67.6% (active)
19,O=C(N/N=C/c1ccc(OC(=O)c2ccccc2Cl)cc1)c1ccc(O)cc1,54.5% (active)
20,Cc1ccc(C(=O)O/N=C(\N)c2ccccn2)cc1Cl,72.9% (active)
21,O=C(COc1ccc([N+](=O)[O-])cc1)Nc1cccc(C(=O)Nc2ccccc2C(=O)O)c1,13.9% (inactive)
22,O=C(NC1CC1)c1cccc(Br)c1,79.2% (active)
23,CC(NC(=O)c1ccc(S(=O)(=O)Nc2ccccc2)cc1)c1ccc(S(N)(=O)=O)cc1 (stereo not given),2.55% (inactive)

row,SMILES,inhibition
1,N#CC1=C(N)Oc2cc(N)ccc2C1c1ccccc1 (stereo not given),13.9% (inactive)
2,Cc1cccnc1C(NC(=O)C1CCN(Cc2ccc(Cl)c(Cl)c2)CC1)c1ccc(Cl)cc1 (stereo not given),4.08% (inactive)
3,NC(=O)c1cc(S(=O)(=O)N2CCCC2)ccc1OCc1ccc(F)cc1,-16.9% (inactive)
4,O=C(c1noc2c1CCCC2)N1CCc2ccccc2C1,-14.7% (inactive)
5,O=C(Cc1ccccc1F)NC1CCSc2ccccc21 (stereo not given),6.21% (inactive)
6,CS(=O)(=O)N(CC(=O)N1CCN(Cc2ccccc2)CC1)c1ccc2c(c1)OCCO2,19.4% (inactive)
7,Cc1ccccc1CN(c1ccc(C(=O)NCC2CCCO2)cc1)S(C)(=O)=O (stereo not given),-8.79% (inactive)
8,Cc1ccc(CNC(=O)C2(C(F)(F)F)C/C(=C\Cc3ccccc3)CCCO2)o1 (stereo not given),6.34% (inactive)
9,NS(=O)(=O)c1cccc(NC(=O)COC(=O)c2cc([N+](=O)[O-])ccc2N2CCCC2)c1,-3.22% (inactive)
10,Cc1ccc(S(=O)(=O)N(C)C)cc1NC(=O)C(C)OC(=O)c1ccc2ccccc2n1 (stereo not given),-2.57% (inactive)
11,COc1ccc(OC)c(C(=O)NC2CCCc3c2cnn3-c2cc(C)cc(C)c2)c1 (stereo not given),-13.7% (inactive)
12,Fc1ccc2[nH]c3c(N4CCSCC4)ncnc3c2c1,59.8% (active)
13,Cc1nnc(SCCCCSc2nnc(C)c(=O)[nH]2)[nH]c1=O,-7.01% (inactive)
14,COc1ccc(C2/C(=C(/O)c3ccccc3)C(=O)C(=O)N2c2ncccn2)cc1OC (stereo not given),-2.92% (inactive)
15,O=C(Nc1cc(S(=O)(=O)N2CCOCC2)ccc1OCC(F)(F)F)c1ccc(N2CCCC2=O)cc1,1.27% (inactive)
16,COc1ccc(C(=O)Nc2c(N)nc(SCC(=O)Nc3ccc(C(C)=O)cc3)[nH]c2=O)cc1,-11% (inactive)
17,O=C(c1ccc2c(c1)C(=O)N(Cc1ccncc1)C2=O)N1CCN(S(=O)(=O)c2ccc(OC(F)(F)F)cc2)CC1,0.85% (inactive)
18,COCc1cc(C)nc(Nc2cc(C)ccc2C)c1C#N,0.76% (inactive)
19,O=C(Nc1cc(C(F)(F)F)ccc1Cl)c1cc2nc3c(c(C(F)(F)F)n2n1)CCCC3,79% (active)
20,CCOC12CC(C)(C)CC(C)(CC3=C1C(=O)CC(C)(C)C3)C2 (stereo not given),8.44% (inactive)
21,CCOC(=O)c1c(C)oc2cc(Sc3ccccc3)c(O)c(O)c12,-45.5% (inactive)
22,Cc1ccc2nc(SCc3nnc(-c4ccccc4[N+](=O)[O-])o3)c(C#N)cc2c1,2.86% (inactive)
23,CC1CN(C2CCCCC2)c2nc3c(c(=O)n(C)c(=O)n3C)n2C1 (stereo not given),-2.69% (inactive)

row,SMILES,inhibition
1,Cc1ccc(S(=O)(=O)N(C)c2nc3ccccc3n3c(C(C)C)nnc23)cc1,6.76% (inactive)
2,CCCCCCc1cc2cc(-c3nnc(-c4ccccc4)o3)c(=O)oc2cc1O,61.6% (active)
3,S=C(NCCCc1cnc[nH]1)NCCCN(Cc1ccc(Cl)c(Cl)c1)c1ccc(Br)cn1,8.84% (inactive)
4,OC[C@@H]1CN(Cc2cccs2)C[C@H](n2cnc3c(NC4CCCC4)ncnc32)O1,-12% (inactive)
5,Cc1cc(Cl)c(S(=O)(=O)N(C)C)cc1OCC(N)=O,0.31% (inactive)
6,COc1ccc(NC(=O)CSCc2ccc([N+](=O)[O-])cc2)cc1OC,-16.9% (inactive)
7,CC(=O)c1c(C)[nH]c(C(=O)COC(=O)CCOc2ccc(C)cc2)c1C,17.8% (inactive)
8,CCC(C)(C)NC(=O)CN(Cc1cccs1)C(=O)CNS(=O)(=O)c1ccc(F)cc1,-7.55% (inactive)
9,CC(Sc1nncn1C)C(=O)Nc1cc(C(F)(F)F)ccc1N1CCOCC1 (stereo not given),-8.48% (inactive)
10,COc1ccc(CCNc2cc(N3CCN(C(=O)c4ccccc4OC)CC3)ccc2[N+](=O)[O-])cc1OC,64% (active)
11,CCC1Nc2ncnc(N3CCN(c4ccccc4)CC3)c2N(Cc2ccc(Cl)cc2)C1=O (stereo not given),18.3% (inactive)
12,O=C(CCc1[nH]c2ccccc2c1Sc1ccccc1)N(CCO)CCO,7.74% (inactive)
13,CN(C(=O)Nc1ccc(Cl)cc1)n1cnc2ccccc2c1=O,-48.7% (inactive)
14,C/C(=N\NC(=O)Cc1ccccc1[N+](=O)[O-])c1cccnc1,-4.21% (inactive)
15,Cc1ccc(CS(=O)Cc2ccc(C(=O)N3CCOCC3)o2)cc1 (stereo not given),-4.44% (inactive)
16,CC(=O)N1N=C(c2ccncc2)OC1(Cc1ccccc1)Cc1ccccc1,5.47% (inactive)
17,CN(C)S(=O)(=O)c1ccc(Oc2ccc(S(=O)(=O)N(C)C)cc2)cc1,-1.31% (inactive)
18,COc1cc(C(=O)OCC(=O)N(CC(C)C)C2CCS(=O)(=O)C2)ccc1OCC(C)C (stereo not given),6.44% (inactive)
19,CCOC(=O)C(=Cc1ccccc1OC)C(=O)OCC,36.4% (inactive)
20,NC(=O)C1(C(N)=O)OC1c1ccc(Cl)cc1Cl (stereo not given),-4.3% (inactive)
21,Cc1ccccc1NS(=O)(=O)CCCCC(Cl)(Cl)Cl,5.02% (inactive)
22,COc1ccc(-c2nc(-c3ccccc3)no2)c(OC)c1,72.5% (active)
23,CCSc1nsc(NC(=O)Nc2cccc(C(C)=O)c2)n1,67.1% (active)

row,SMILES,inhibition
1,CC1CN(C(=O)c2ccccc2NS(=O)(=O)c2cccc([N+](=O)[O-])c2)CC(C)O1 (stereo not given),8.71% (inactive)
2,COCCOC(=O)c1c(C)oc2cc(Br)c(OCC(N)=O)cc12,9.46% (inactive)
3,Cc1cc(Br)cn2c(Cc3ccccc3C(F)(F)F)c(C3CCCCC3)nc12,15.5% (inactive)
4,O=C(NCc1ccc(F)cc1)c1cc(C2CCCCN2C(=O)c2cccs2)on1 (stereo not given),-13.9% (inactive)
5,Cc1nnc(SC(C(=O)c2ccccc2)c2ccccc2)[nH]c1=O (stereo not given),14.7% (inactive)
6,Cc1ccc(-c2cn3cc(C)ccc3n2)cc1,86.4% (active)
7,Cc1ccc(CC(=O)Nc2cccc(C#N)c2)cc1,5.18% (inactive)
8,COc1ccc(NC(=O)CCNC(=O)Cn2cnc3sc4c(c3c2=O)CCCC4)cc1OC,11.8% (inactive)
9,CC(C)CCNC(=O)c1ccc2c(Cl)c3c(nc2c1)CCC3,55.3% (active)
10,COc1ccc(-c2cc3c(c4c2ccn4C)C2CCC3C2)cn1 (stereo not given),8.35% (inactive)
11,c1c2c(cc3sc(N4CCCCC4)nc13)OCCO2,72.6% (active)
12,Cc1cccc(/C(N)=N/OC(=O)c2ccccc2Cl)c1,3.79% (inactive)
13,COc1cc(N2C(=O)CSC2=S)cc(OC)c1OC,33.1% (inactive)
14,CSc1ncnc2c1ncn2CCCNCC1CCCCC1,10.9% (inactive)
15,Cc1cc(C(=O)COC(=O)CNC(=O)c2ccc(F)cc2)c(C)n1Cc1ccco1,71.1% (active)
16,Cc1cc(NS(=O)(=O)c2ccc(NC(=O)c3cccnc3)cc2)nc(C)n1,9.3% (inactive)
17,COc1cccc(NC(=O)c2ccc3c(SCC(=O)O)c4c(nc3c2)CCCC4)c1,-30.4% (inactive)
18,CCC[C@H]1CCCC/C=C\CCCC(=O)OCCN1C(=O)OC(C)(C)C,12.2% (inactive)
19,CCC(C)NC(=O)CN(C1CCCCC1)S(C)(=O)=O (stereo not given),-2.32% (inactive)
20,CC(=O)Nc1ccc(C(=O)CSc2nc3ccc(C)cc3[nH]2)cc1,-46.4% (inactive)
21,CN1C(=O)/C(=C/C=C2\SCCN2C)OC1=S,-2.27% (inactive)
